88 molecules from PubChem BioAssay AID435030 (The Scripps Research Institute Molecular Screening Center, 2010) can be followed below.

Structures are written as SMILES. Screen size: about 330,000 compounds; about 940 (0.28%) were called active. What follows is part of a selection rich in actives, with near analogues and random picks from the rest. Values without a mark were called inactive. Rule as the data show it: active = inhibition above about 12%; inactive = the rest.

A short description of this test: growth inhibition of E. coli expressing H. pylori AddAB, primary screen, AddAB inhibitor project, absorbance (AID 435030).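 Also: 0% = vehicle wells of infected cells.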 The conditions noted are these: at 11.9 µM, hits give high values.
For `Cc1ccc(S(=O)(=O)c2ccc(Cl)cc2)cc1S(=O)(=O)NC(C(=O)O)C(C)C` (stereo not drawn), the inhibition was 3.7%. Consider `Cc1ncoc1C(=O)NCCC(c1ccccc1)c1ccccc1`, for which the inhibition is 0.08%. Turning to `CCNc1nc(NC(C)C)nc(N2CC(=O)N(CC(=O)OCC)C2=N)n1`, the inhibition was -0.43%. As to `Cc1ccc(Cn2c(=N)c(S(=O)(=O)c3ccc(C)cc3)cc3c(=O)n4ccccc4nc32)cc1`, the inhibition is 1.33%.

As for `CC1CCCC(C)N1C(=O)CN1CCN(c2nc(-c3ccc(F)cc3)cs2)CC1` (stereo not drawn), the inhibition was 1.81%. `COc1ccc(C(=O)c2c(C)c(CCC#N)n3ccccc23)c(OC)c1`: the inhibition is 4.64%. On to `CC(=O)N(O)CCCCCNC(=O)CCC(=O)N(O)CCCCCNC(=O)CCC(=O)N(O)CCCCCNC(=O)CCC(=O)O`, for which the inhibition is 22% (active). On to `Cc1noc(NS(=O)(=O)c2ccc(NC(=O)C34CCC(CC3)C4)cc2)c1C`, for which the inhibition is 1.62%. For `CCOc1ccccc1NC(=O)COc1ccc(S(=O)(=O)N2CCCC2)cc1`, the inhibition is 2.68%. On to `COc1cc(C)c(C(C)C)cc1S(=O)(=O)n1ccnc1`, for which the inhibition is 2.64%. On to `CC(=O)NN1C(=O)c2ccccc2NC1c1ccccc1` (stereo not drawn), for which the inhibition was 0.33%. Regarding `CCCCNC(=O)C1(c2ccc(OC)cc2)CCOCC1`, the inhibition was 0.97%. On to `Cc1cccc(NC(=O)Cn2cc(C(=O)c3ccco3)c3ccccc32)c1`, for which the inhibition is 13.8% (active). As to `COc1ccc(C(=O)NCC(=O)N/N=C/c2ccc([N+](=O)[O-])o2)cc1OC`, the inhibition was 9.43%.

In the case of `CC1=C(C(=O)OC2CCCCC2)C(c2cccnc2)n2ncnc2N1` (stereo not drawn), the inhibition was 0%. On to `CC1CCCN(C(=O)c2ccc3c(c2)C(=O)N(CCC2=CCCCC2)C3=O)C1` (stereo not drawn), for which the inhibition is 22.9% (active). On to `C=CCNC(=O)c1cc(-c2ccccc2O)on1`, for which the inhibition was 96.1% (active). On to `COc1ccccc1NC(=S)N1CCN(c2ccc(F)cc2)CC1`, for which the inhibition is -2.49%. For `Oc1c(Br)cccc1/C=N/Nc1c(F)c(F)c(F)c(F)c1F`, the inhibition was 5.1%. Turning to `CCOc1ccc(C(C)=O)cc1COC(=O)CNC(=O)c1cccs1`, the inhibition is 3.06%. As for `Cc1cn(C2OC[C@@H](O)[C@@H]2CO)c(=O)[nH]c1=O` (stereo partly drawn), the inhibition is 0.5%. `O=C(COC(=O)c1ccc([N+](=O)[O-])o1)NC12CC3CC(CC(C3)C1)C2`: the inhibition is 2.74%.

Take `O=C1N[C@H](Cc2ccccc2)C(=O)N[C@H]1Cc1cn(S(=O)(=O)c2ccccc2)c2ccccc12`: the inhibition was 3.88%.

As for `O=C(Cn1cc(C(=O)c2cccs2)c2ccccc21)NCc1cccs1`, the inhibition was -0.41%. On to `CCCCCCn1cc(C(=O)O)c(=O)c2cc(F)c(N3CCCCC3)cc21`, for which the inhibition is -1.14%. The figure for `O=C1CCC(=O)N(O)CCCCCNC(=O)CCC(=O)N(O)CCCCCNC(=O)CCC(=O)N(O)CCCCCN1` is 35.8% (active). For the molecule `O=C(CCc1ccc(S(=O)(=O)N2CCOCC2)cc1)OCC(=O)c1ccc(Br)cc1`, the inhibition is 3.02%.

Turning to `CC(Sc1nnc(Cc2ccc([N+](=O)[O-])cc2)o1)C(N)=O` (stereo not drawn), the inhibition was 2.62%.

In the case of `CNC(C)C#Cc1ccc2sc3cc(OC)c(OC)cc3c(=O)c2c1` (stereo not drawn), the inhibition was 3.07%. In the case of `CC(=O)NC(=S)Nc1ccc(NC(=S)NC(=O)c2ccc([N+](=O)[O-])cc2)cc1`, the inhibition is -0.43%. `C/[N+]([O-])=C\c1ccc([N+](=O)[O-])o1`: the inhibition was 79% (active). `Cc1csc(NC(=O)C2CCCN2C(=O)OCC(C)C)n1` (stereo not drawn): the inhibition was 0.97%. Consider `COc1ccccc1CNC(=O)Cn1c(=O)oc2cc(Cl)ccc21`, for which the inhibition was 4.32%. Regarding `CCn1c(/C=C/c2ccc([N+](=O)[O-])o2)nc2ccccc2c1=O`, the inhibition is 17.8% (active). For `O=C(NCCCN1CCCCCC1)C1CC(=O)N(C2CCCC2)C1` (stereo not drawn) the value was -0.68%; for `Cc1ccc(SCc2c(C(=O)N/N=C/c3cccnc3)nnn2-c2nonc2N)cc1`, 3.86%. `CCOc1cccc(/C=N/NC(=S)NCCN2CCOCC2)c1O`: the inhibition was -0.42%. Regarding `Cc1ccc(-c2nnc(CN3CCN(C)CC3)o2)cc1`, the inhibition is -0.67%. With `COC(=O)C1=C(Nc2ccc(C)cc2)C=C(C)C(C(=O)OC)C1c1ccc(F)cc1` (stereo not drawn), the inhibition is 1.3%.

Take `CC1(C)CC(N2CCN(C(c3ccccc3)c3ccccc3)CC2)=CC(=[N+]2CCCCC2)C1`: the inhibition was 1.52%.

In the case of `C[C@H]1[C@H]2c3nc4ccccc4n3C[C@H]1ON2C1CCCCC1`, the inhibition was 3.89%. The figure for `COc1ccc(C2/C=C\CN(CC(C)C)CC(=O)N2Cc2ccc(F)cc2)cc1` (stereo not drawn) is 2.22%; for `Nc1nonc1-n1nnc(C(=O)N/N=C/c2cc(Br)ccc2O)c1CSC1=NCCS1` it is 17.5% (active).

On to `COc1ccc(Cl)cc1C(=O)OCC(=O)NCc1cccs1`, for which the inhibition was 0.75%. `O=C(NCc1ccco1)c1ccc([N+](=O)[O-])cc1Cl`: the inhibition was 0%. Turning to `NS(=O)(=O)c1cccc(NC(=O)COC(=O)c2cc([N+](=O)[O-])ccc2N2CCCC2)c1`, the inhibition was 0.9%. Turning to `O=C1c2ccccc2NC(c2ccc(-c3cccc(Cl)c3)o2)N1O` (stereo not drawn), the inhibition was 21.1% (active). For the molecule `CCN1/C(=C\c2ccc3ccccc3[n+]2CC)Sc2cc(C)ccc21`, the inhibition is 13.3% (active). Regarding `CCOC(=O)c1ccccc1N1C(=O)C2Sc3[nH]c(=O)sc3C(/C=C/c3ccccc3)C2C1=O` (stereo not drawn), the inhibition was 2.63%. As for `O=C(C/C(=N\NC(=O)c1ccccc1Br)C(F)(F)F)c1cccs1`, the inhibition is 0.69%. With `Cc1cc(S(=O)(=O)c2cc3ccc(O)c(C)c3oc2=O)ccc1F`, the inhibition was 0.08%. For `O=C(CSc1ccc(-c2ccc(-n3cccn3)cc2)nn1)Nc1ccc([N+](=O)[O-])cc1`, the inhibition was 2.04%. Regarding `O=C(OCC(=O)c1cccs1)C1=COCCO1`, the inhibition is 3.94%.

In the case of `CCCCNC(=O)c1cn(CC)c2cc(N3CCN(C(=O)c4ccco4)CC3)c(F)cc2c1=O`, the inhibition is 11.8%. As for `CC1C(=O)N2CCCc3cc(S(=O)(=O)NCc4ccc(F)cc4)cc1c32` (stereo not drawn), the inhibition was -1.44%.

Consider `CC(=O)Oc1ccccc1C(=O)Nc1ncc([N+](=O)[O-])s1`, for which the inhibition is 13.3% (active). Turning to `Cc1cc([N+](=O)[O-])nn1CC(=O)Nc1ccc(Cc2ccncc2)cc1`, the inhibition is -1.17%. Regarding `CC(C)(C)NC(=O)COC(=O)c1cc(Br)ccc1Cl`, the inhibition was 1.15%. The figure for `Cc1ccc(C23CC4CC(CC(C(=O)NCC(=O)O)(C4)C2)C3)cc1` is 1.92%; for `Cc1ccc(C(=O)/C=C/Nc2ccc(S(=O)(=O)Nc3onc(C)c3C)cc2)cc1` it is 12.7% (active). With `Nc1nonc1-n1nnc(C(=O)N/N=C/c2ccccc2O)c1CN1CCCC1`, the inhibition is 4.54%. Take `CS(=O)(=O)c1ccc(Cl)c(NC(=O)COC(=O)c2ncc(Cl)c(Cl)c2Cl)c1`: the inhibition is 1.36%. For the molecule `Cc1ccc(COc2ccc(C(=O)NN)cc2)cc1`, the inhibition is 3%. Turning to `CCc1noc(C)c1C(=O)NNC(=O)c1ccc(F)cc1`, the inhibition was -0.34%. The figure for `COc1cccc(OC)c1CN(C)C(=O)c1cnccc1C(F)(F)F` is 3.15%; for `O=C(NCC1CCCO1)C(C(=O)c1ccccc1)n1cc(Cl)ccc1=O` (stereo not drawn) it is 99.8% (active); for `O=C(Oc1ccc([N+](=O)[O-])cc1)c1ccc2ccccc2n1` it is 0.94%. As to `Cc1cc(C)c(S(=O)(=O)N2CCCC2CNC(=O)c2ccc3c(c2)OCO3)c(C)c1` (stereo not drawn), the inhibition was 2.32%. In the case of `Cc1nnc(NC2=NCCCCC2)o1`, the inhibition is 0.25%. In the case of `COc1ccc(C(=O)c2oc3ccc(Br)cc3c2NC(C)=O)cc1`, the inhibition is 100% (active).

For the molecule `Cc1cc(OC(C)C(=O)Nc2ccc(S(=O)(=O)Nc3onc(C)c3C)cc2)cc(C)c1Cl` (stereo not drawn), the inhibition was -1.11%. In the case of `CCOC(=O)c1sc(/N=C/C2=C(O)CC(C)(C)CC2=O)c(C(=O)OCC)c1C`, the inhibition is -0.77%.

Take `NC(=O)NCCCC(=O)O`: the inhibition is 4.03%. For `COc1ccc2cc(CCl)c(Cl)nc2c1`, the inhibition is -0.08%.

In the case of `Cc1nnc(NC(=O)Cn2c(=O)sc3ccccc32)s1`, the inhibition was 3.04%. With `Cc1c(C=O)c2ccccc2n1CC(=O)O`, the inhibition is -5.83%. The figure for `COc1ccc(CNC(=O)CN(Cc2ccc(Cl)cc2)S(C)(=O)=O)cc1` is 3.57%; for `CC(C)(C)NC(=O)COC(=O)c1cc(Cl)ccc1[N+](=O)[O-]` it is 57.9% (active); for `Cc1occc(=O)c1OCc1c(Cl)cccc1Cl` it is -0.74%. As for `O=C(NCC#CCSc1nnc(-c2cccc3ccccc23)o1)c1cccs1`, the inhibition is 12.4% (active).

Turning to `O=C(CCNS(=O)(=O)c1ccccc1)NCCSc1ccc(Br)cc1`, the inhibition is -1.46%.

Take `COc1cc(NS(=O)(=O)c2ccc(NC(=O)c3ccc([N+](=O)[O-])cc3)cc2)ncn1`: the inhibition was 0.95%. Regarding `O=C(OCC(=O)N1CCN(C(=O)c2ccco2)CC1)c1c(Cl)cccc1Cl`, the inhibition was 1.58%. Take `CC1(C)c2[nH]c3ccccc3c2C[C@H]2C(=O)N(N)CC(=O)N21`: the inhibition is -0.5%.

Turning to `CN(C)[C@@H]1C(=O)C(C(N)=O)=C(O)[C@@]2(O)C(=O)C3=C(O)c4c(O)ccc(Cl)c4[C@@H](O)[C@H]3C[C@@H]12`, the inhibition is 100% (active).

Take `O=C(Nc1cccnc1Cl)c1cc(-c2ccccc2O)on1`: the inhibition is 3.57%. For `CC1CN(C(=S)Nc2ccccc2F)CC(C)O1` (stereo not drawn), the inhibition was -1.09%.

On to `NC(=O)COC(=O)c1sc2cc(F)ccc2c1Cl`, for which the inhibition was 1.69%.
